Test results published in PubChem BioAssay AID488857 (Sanford-Burnham Center for Chemical Genomics, 2010).
The campaign covered roughly 1,400 compounds. About 560 (40%) were called active. So high a share suggests a set chosen from earlier hits. Some of the results follow. Values without a mark were called inactive.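 How the source made its calls: active means mean inhibition over duplicate tests at 10 µM above 50%; inactive means the rest.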

Assay: ASC/caspase-1 reporter retest in S. cerevisiae at one dose, specificity check for NALP1 project (AID 488857)
Conditions: S. cerevisiae ASC/Caspase-1, beta-galactosidase luminescence, 24 h; at 10 µM; stronger effect = higher value

Row | SMILES | inhibition
1 | Clc1ccc(SCCCCN2CCOCC2)cc1 | 36.5%
2 | CCOc1ccc(N=c2oc3cc(O)ccc3cc2C(=O)NCC2CCCO2)cc1 (configuration not stated) | 33%
3 | CCCc1cc(C(=O)Nc2c(C)n(C)n(-c3ccccc3)c2=O)no1 | 16.9%
4 | COc1ccc2c(c1)O/C(=C\c1sccc1C)C2=O | 66.5% (active)
5 | O=C(COC(=O)CCC1CCCCC1)Nc1ccc(OC(F)F)cc1 | 23.5%
6 | O=C(NC1CCCC1)C(c1ccccn1)N(C(=O)c1csnn1)C1CC1 (configuration not stated) | 32.6%
7 | CC(C)(C)c1ccc(/C=C/C(=O)c2ccc(NC3=NCCCS3)cc2)cc1 | 53.1% (active)
8 | CCOc1ccc(NC(=O)CSc2nnc(C)n2Cc2ccccc2)cc1 | 37.3%
9 | Fc1ccc(N2CCN(Cc3cnc(Oc4ccc(Br)cc4)s3)CC2)cc1 | 14.7%
10 | O=P(CCCCCCCCCP(=O)(c1ccccc1)c1ccccc1)(c1ccccc1)c1ccccc1 | 47.2%
11 | COc1ccc(/C=N/N2CCOCC2)cc1COc1ccc(Cl)cc1 | 61% (active)
12 | C=C(C)C(=O)Nc1cccc(C(C)=O)c1 | 38.2%
13 | N/C(Cc1ccc(Cl)cc1Cl)=N\OC(=O)c1cccs1 | 53.2% (active)
14 | O=C(COc1ccc(Cl)cc1)Nc1ccc2c(c1)CCC2 | 71.5% (active)
15 | O=C(NC1CCCC1)c1ccc(CN2CCOCC2)cc1 | 45.1%
16 | CCOC(=O)c1cc(-c2ccccc2)n(CCC(=O)N2CCN(c3ccccn3)CC2)c1C | 32.7%
17 | Cc1cccc(/C=N/n2c(-c3cc(-c4ccccc4)n[nH]3)n[nH]c2=S)c1 | 53.3% (active)
18 | O=C(Nc1nc(-c2ccncc2)cs1)c1ccc(S(=O)(=O)N2CCOCC2)cc1 | 39.9%
19 | O=C(Cn1nnc2ccccc21)OCC(=O)c1ccc(Cl)cc1 | 39.8%
20 | O=c1cc(CSc2ccc(Cl)cc2)[nH]c2[nH]n(-c3ccccc3)c(=O)c12 | 42.8%
21 | CSc1ccc(CN(C)CC(=O)Nc2ccc(C)cc2Br)cc1 | 52.6% (active)
22 | CN(Cc1ccccc1)c1ncnc2c1cnn2-c1ccccc1 | 66.2% (active)
23 | COc1ccc2c(c1)C1=NN(/C(C)=C/C(C)=O)C(c3cccc(F)c3)C1CC2 (configuration not stated) | 47.5%
24 | O=C(COc1ccc(Br)cc1Br)NC(=S)Nc1cccc(CO)c1 | 59.8% (active)
25 | CC(C)NC(=O)c1ccc(COCC(F)(F)F)cc1 | 36.5%
26 | Cc1ccc(OCCCCN(C)Cc2ccccc2)c(Br)c1 | 54.8% (active)

Row | SMILES | inhibition
27 | O=C(CNC(c1ccccc1)c1ccccc1)Nc1c(F)cccc1F | 39.8%
28 | COC(=O)c1c(N)c(C#N)c2n1CCCCC2 | 37.8%
29 | CNC(=O)c1ccsc1NC(=O)c1sc2ccccc2c1Cl | 58.8% (active)
30 | C=CCNC(=S)N/N=C(\C)c1ccccn1 | 90.2% (active)
31 | CCCCN(CC)S(=O)(=O)c1ccccc1 | 8.05%
32 | CCN(CC)C1CC(=O)N(c2cccc(C)c2)C1=O (configuration not stated) | 58% (active)
33 | c1ccc(CC2CCN(c3nnnn3-c3ccccc3)CC2)cc1 | 39.6%
34 | C=CCNCCCCOc1ccc(Br)cc1C | 46.5%
35 | CCCn1nc(NC(=O)c2ccccn2)c2cc3cc(C)ccc3nc21 | 16.4%
36 | COc1cc(Br)cc(C=Nc2cccc(C(F)(F)F)c2)c1O | 30%
37 | O=C(NC(Nc1nc2ccc([N+](=O)[O-])cc2s1)(C(F)(F)F)C(F)(F)F)c1ccccc1Cl | 100% (active)
38 | O=c1c(O)c(-c2cccs2)oc2ccccc12 | 91% (active)
39 | COc1ccc(OC)c(NC(=O)c2sc3nc(Cc4ccccc4)cc(C(F)(F)F)c3c2N)c1 | 40.6%
40 | Cc1ccc(N2C(=N)/C(=C3/Nc4ccccc4S3)C(c3ccccc3)C2=O)cc1 (configuration not stated) | 38.5%
41 | COc1ccc(CNCCSc2nnnn2C)cc1OC | 40.2%
42 | COC(=O)Nc1nc(C)c(C(=O)c2ccccc2)s1 | 47.8%
43 | CC1CCCCC1NC(=O)/C(C#N)=C/c1ccccc1F (configuration not stated) | 74.2% (active)
44 | Cc1cc(C(C)(C)C)cc(C)c1S(=O)(=O)N1CC(=O)Nc2ccccc21 | 50.1% (active)
45 | OC(CN1CCCCC1)Cn1c2ccc(Cl)cc2c2cc(Cl)ccc21 (configuration not stated) | 49%
46 | COc1ccc(CNc2cccc(F)c2)cc1Br | 72.2% (active)
47 | COc1ccc(NC(=O)C2CCN(C(=O)c3ccc(OC)cc3)CC2)cc1 | 26.8%
48 | O=C(Nc1ccc(F)cc1)c1cccnc1N1CCCCC1 | 43.2%
49 | Cc1cc(C)cc(Cn2ncc(Cl)c(Cl)c2=O)c1 | 57.6% (active)
50 | O=C(/C=N/O)Nc1cccnc1 | 41.3%
51 | COc1ccc(N=c2cc(-c3ccc(OC)cc3)oc3ccccc23)cc1 | 54.5% (active)
52 | O=C(/C=C/c1ccc(F)cc1)NCCc1ccc2c(c1)OCCO2 | 61.6% (active)

Row | SMILES | inhibition
53 | CCn1cc(C(=O)O)c(=O)c2cc(F)c(N3CCNCC3)cc21 | 30.4%
54 | COc1ccccc1OCC(=O)NCCSCc1ccc(Cl)cc1 | 64.2% (active)
55 | O=C(Nc1cc(N2CCOCC2)ncn1)NC1(C(F)(F)F)Oc2ccc(Cl)cc2O1 (configuration not stated) | 36.8%
56 | Cc1c(C(=O)NCC2COc3ccccc3O2)oc2ccc(S(=O)(=O)N3CC(C)CC(C)C3)cc12 (configuration not stated) | 30.4%
57 | O=[N+]([O-])c1ccc2cn(-c3ccccc3)nc2c1 | 41.1%
58 | CCC(=O)Nc1cccc(-c2nc3ccccc3o2)c1 | 78.7% (active)
59 | FC(F)(F)C(F)(F)c1nnc2ccc(-n3ccnc3)nn12 | 33.5%
60 | Cc1ccccc1OCC(=O)Nc1sc2c(c1C#N)CCC2 | 35.5%
61 | O=C1OC(/C=C/c2ccc(Cl)cc2)=NC/1=C/c1ccco1 | 39.5%
62 | COc1ccc(N2C(=O)C(Cl)=C(Nc3c(C)n(C)n(-c4ccccc4)c3=O)C2=O)cc1 | 29.6%
63 | CCOC(=O)c1nc(C)sc1-c1ccnn1S(=O)(=O)c1ccc(C)cc1 | 45.4%
64 | Cc1c(C)c2cc(Cl)c(O)c(CN3CCCCC3)c2oc1=O | 35.6%
65 | CCC(=O)c1ccc(OCC(O)CN2CCN(c3cccc(C(F)(F)F)c3)CC2)cc1 (configuration not stated) | 65.7% (active)
66 | O=C(COC(=O)C1(c2ccccc2F)CCCC1)N1CCOCC1 | 27.1%
67 | O=C(Nc1cccc(N=Cc2cc(Br)cc(Br)c2O)c1)c1ccco1 | 57% (active)
68 | Cc1ccc(S(=O)(=O)NC2=NCN(CCOC(=O)c3ccc([N+](=O)[O-])cc3)CN2)cc1 | 14.1%
69 | COCCN=C1Sc2nc3ccc(C)cc3cc2CN1Cc1ccco1 | 57.1% (active)
70 | O=C(c1nnsc1S(=O)c1ccc(Cl)cc1)N1CCOCC1 (configuration not stated) | 71.7% (active)
71 | CCOC(=O)c1nnc(-c2ccc(C)cc2)nc1Sc1ccc(Cl)cc1 | 29.1%
72 | Cc1cc2ccccn2c1C(C[N+](=O)[O-])c1ccc(N(C)C)cc1 (configuration not stated) | 21.9%
73 | O=[N+]([O-])c1ccc(N2CCN(c3ccc(Cl)nn3)CC2)c(Cl)c1 | 47.7%
74 | COc1cc(C2SCC(=O)N2CCCN(C)C)cc(OC)c1OC (configuration not stated) | 23.1%
75 | O=[N+]([O-])c1ccc(OCC(O)CN2CCN(c3ccccc3F)CC2)cc1 (configuration not stated) | 51.8% (active)
76 | Cc1ccc(/C(N)=N/OC(=O)c2cccs2)cc1 | 69.2% (active)
77 | CC(=O)/C=C/n1c(=S)oc2ccccc21 | 23.2%
78 | O=C(Oc1cccc2cccnc12)c1ccc(N2C(=O)C3C4CCC(C4)C3C2=O)cc1 (configuration not stated) | 31.9%

Row | SMILES | inhibition
79 | Cc1ccc(NC(=O)c2cccc(S(=O)(=O)N(C)c3ccccc3)c2)cc1S(=O)(=O)N1CCOCC1 | 36.1%
80 | CCOc1cc(C(=O)OCC(=O)Nc2ncc(Cl)c(C)c2Cl)ccc1OCC(=O)N1CCOCC1 | 33.8%
81 | CC1CCCN(CCCOc2ccc(Cl)cc2Br)C1 (configuration not stated) | 64.8% (active)
82 | Cc1cccc(Cn2c(C(C)(C)C)cc3cccnc32)c1 | 47.4%
83 | CN(C)CCNC=C(C(=O)Nc1ccc(Cl)cc1Cl)C(=O)Nc1ccc(Cl)cc1Cl | 36%
84 | Cc1cccc(OCCCSc2nc3ccc(C)cc3[nH]2)c1 | 83.2% (active)
85 | Cc1cccc(C)c1C(OCCN(C)C)C1CCCCC1 (configuration not stated) | 35.5%
86 | CCc1ccc(C(=O)NCc2ccc(Cl)cc2Cl)cc1 | 49.6%
87 | O=C(O)c1ccc2c(c1)N(Cc1cccc(F)c1)C(=O)CS2 | 19.6%
88 | Cc1ccc(NC(=O)CNc2ccc(OC(C)C)cc2)cc1 | 39.6%
89 | Cc1ccc(/C=C/C(=O)NCc2ccc3c(c2)OCO3)o1 | 42.4%
90 | c1cnc2c(c1)ccc1cccnc12 | 84.1% (active)
91 | Fc1ccc(Nc2nc(Oc3ccccc3F)nc(N3CCCC3)n2)cc1 | 41.3%
92 | COc1ccc(/C=C/C(=O)Nc2ccc3c(c2)CCC3)cc1OC | 86.2% (active)
93 | O=C1C2C3C=CC(C2C(=O)N1CCCO)C1C2C(=O)N(CCCO)C(=O)C2C31 (configuration not stated) | 40.4%
94 | CCCCNCCOCCOc1ccccc1-c1ccccc1 | 55.2% (active)
95 | Cc1cc(C)cc(NS(=O)(=O)c2ccc(NC(=S)NC(=O)c3ccc(Br)o3)cc2)c1 | 43.1%
96 | CC(NC(=O)Nn1cnnc1)(C(F)(F)F)C(F)(F)F | 26.3%
97 | CC1CCN(CCOc2ccc(Cl)c(Cl)c2)CC1 | 56.5% (active)
98 | CC1CC(C)CN(S(=O)(=O)c2ccc(C(=O)NCc3ccc4c(c3)OCO4)cc2)C1 (configuration not stated) | 31.6%
99 | OCCn1c(-c2ccc(F)cc2)csc1=Nc1ccccc1 | 46.5%
100 | CCOC(=O)n1c(=O)n(Cc2ccccc2)c2ccccc21 | 47.1%
101 | CCCCN(C)C(=O)c1nc2ccccn2c1CNCCCn1ncc2ccccc21 | 33.2%
102 | N#C/C(=C\c1ccc([N+](=O)[O-])o1)c1nc2ccccc2[nH]1 | 20.7%
